# Experimental data from PubChem BioAssay AID1671202 (University of Kansas High Throughput Screening Laboratory, 2021).
# Several values for one entry are separate records, joined by “and”; a condition that tells them apart may be missing. Equal entries are not always repeated. Screen size: about 190,000 compounds; about 6,900 (3.6%) were called active. Rule as the data show it: active = inhibition above about 50%; inactive = the rest. What follows is part of a selection rich in actives, with near analogues and random picks from the rest.
# Target: Huntingtin (Homo sapiens) (UniProt P42858)
# Test: mutant huntingtin-calmodulin interaction inhibitors – biochemical, AlphaScreen, primary screen (AID 1671202);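 also: 0% = both proteins with DMSO and 100% = one protein alone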
# Settings: AlphaScreen His-mHTT/GST-CaM binding, luminescence; at 15 µM, stronger effect = higher value
# Sequence of Huntingtin (Homo sapiens) (P42858 whole entry, looked up, stated change not applied): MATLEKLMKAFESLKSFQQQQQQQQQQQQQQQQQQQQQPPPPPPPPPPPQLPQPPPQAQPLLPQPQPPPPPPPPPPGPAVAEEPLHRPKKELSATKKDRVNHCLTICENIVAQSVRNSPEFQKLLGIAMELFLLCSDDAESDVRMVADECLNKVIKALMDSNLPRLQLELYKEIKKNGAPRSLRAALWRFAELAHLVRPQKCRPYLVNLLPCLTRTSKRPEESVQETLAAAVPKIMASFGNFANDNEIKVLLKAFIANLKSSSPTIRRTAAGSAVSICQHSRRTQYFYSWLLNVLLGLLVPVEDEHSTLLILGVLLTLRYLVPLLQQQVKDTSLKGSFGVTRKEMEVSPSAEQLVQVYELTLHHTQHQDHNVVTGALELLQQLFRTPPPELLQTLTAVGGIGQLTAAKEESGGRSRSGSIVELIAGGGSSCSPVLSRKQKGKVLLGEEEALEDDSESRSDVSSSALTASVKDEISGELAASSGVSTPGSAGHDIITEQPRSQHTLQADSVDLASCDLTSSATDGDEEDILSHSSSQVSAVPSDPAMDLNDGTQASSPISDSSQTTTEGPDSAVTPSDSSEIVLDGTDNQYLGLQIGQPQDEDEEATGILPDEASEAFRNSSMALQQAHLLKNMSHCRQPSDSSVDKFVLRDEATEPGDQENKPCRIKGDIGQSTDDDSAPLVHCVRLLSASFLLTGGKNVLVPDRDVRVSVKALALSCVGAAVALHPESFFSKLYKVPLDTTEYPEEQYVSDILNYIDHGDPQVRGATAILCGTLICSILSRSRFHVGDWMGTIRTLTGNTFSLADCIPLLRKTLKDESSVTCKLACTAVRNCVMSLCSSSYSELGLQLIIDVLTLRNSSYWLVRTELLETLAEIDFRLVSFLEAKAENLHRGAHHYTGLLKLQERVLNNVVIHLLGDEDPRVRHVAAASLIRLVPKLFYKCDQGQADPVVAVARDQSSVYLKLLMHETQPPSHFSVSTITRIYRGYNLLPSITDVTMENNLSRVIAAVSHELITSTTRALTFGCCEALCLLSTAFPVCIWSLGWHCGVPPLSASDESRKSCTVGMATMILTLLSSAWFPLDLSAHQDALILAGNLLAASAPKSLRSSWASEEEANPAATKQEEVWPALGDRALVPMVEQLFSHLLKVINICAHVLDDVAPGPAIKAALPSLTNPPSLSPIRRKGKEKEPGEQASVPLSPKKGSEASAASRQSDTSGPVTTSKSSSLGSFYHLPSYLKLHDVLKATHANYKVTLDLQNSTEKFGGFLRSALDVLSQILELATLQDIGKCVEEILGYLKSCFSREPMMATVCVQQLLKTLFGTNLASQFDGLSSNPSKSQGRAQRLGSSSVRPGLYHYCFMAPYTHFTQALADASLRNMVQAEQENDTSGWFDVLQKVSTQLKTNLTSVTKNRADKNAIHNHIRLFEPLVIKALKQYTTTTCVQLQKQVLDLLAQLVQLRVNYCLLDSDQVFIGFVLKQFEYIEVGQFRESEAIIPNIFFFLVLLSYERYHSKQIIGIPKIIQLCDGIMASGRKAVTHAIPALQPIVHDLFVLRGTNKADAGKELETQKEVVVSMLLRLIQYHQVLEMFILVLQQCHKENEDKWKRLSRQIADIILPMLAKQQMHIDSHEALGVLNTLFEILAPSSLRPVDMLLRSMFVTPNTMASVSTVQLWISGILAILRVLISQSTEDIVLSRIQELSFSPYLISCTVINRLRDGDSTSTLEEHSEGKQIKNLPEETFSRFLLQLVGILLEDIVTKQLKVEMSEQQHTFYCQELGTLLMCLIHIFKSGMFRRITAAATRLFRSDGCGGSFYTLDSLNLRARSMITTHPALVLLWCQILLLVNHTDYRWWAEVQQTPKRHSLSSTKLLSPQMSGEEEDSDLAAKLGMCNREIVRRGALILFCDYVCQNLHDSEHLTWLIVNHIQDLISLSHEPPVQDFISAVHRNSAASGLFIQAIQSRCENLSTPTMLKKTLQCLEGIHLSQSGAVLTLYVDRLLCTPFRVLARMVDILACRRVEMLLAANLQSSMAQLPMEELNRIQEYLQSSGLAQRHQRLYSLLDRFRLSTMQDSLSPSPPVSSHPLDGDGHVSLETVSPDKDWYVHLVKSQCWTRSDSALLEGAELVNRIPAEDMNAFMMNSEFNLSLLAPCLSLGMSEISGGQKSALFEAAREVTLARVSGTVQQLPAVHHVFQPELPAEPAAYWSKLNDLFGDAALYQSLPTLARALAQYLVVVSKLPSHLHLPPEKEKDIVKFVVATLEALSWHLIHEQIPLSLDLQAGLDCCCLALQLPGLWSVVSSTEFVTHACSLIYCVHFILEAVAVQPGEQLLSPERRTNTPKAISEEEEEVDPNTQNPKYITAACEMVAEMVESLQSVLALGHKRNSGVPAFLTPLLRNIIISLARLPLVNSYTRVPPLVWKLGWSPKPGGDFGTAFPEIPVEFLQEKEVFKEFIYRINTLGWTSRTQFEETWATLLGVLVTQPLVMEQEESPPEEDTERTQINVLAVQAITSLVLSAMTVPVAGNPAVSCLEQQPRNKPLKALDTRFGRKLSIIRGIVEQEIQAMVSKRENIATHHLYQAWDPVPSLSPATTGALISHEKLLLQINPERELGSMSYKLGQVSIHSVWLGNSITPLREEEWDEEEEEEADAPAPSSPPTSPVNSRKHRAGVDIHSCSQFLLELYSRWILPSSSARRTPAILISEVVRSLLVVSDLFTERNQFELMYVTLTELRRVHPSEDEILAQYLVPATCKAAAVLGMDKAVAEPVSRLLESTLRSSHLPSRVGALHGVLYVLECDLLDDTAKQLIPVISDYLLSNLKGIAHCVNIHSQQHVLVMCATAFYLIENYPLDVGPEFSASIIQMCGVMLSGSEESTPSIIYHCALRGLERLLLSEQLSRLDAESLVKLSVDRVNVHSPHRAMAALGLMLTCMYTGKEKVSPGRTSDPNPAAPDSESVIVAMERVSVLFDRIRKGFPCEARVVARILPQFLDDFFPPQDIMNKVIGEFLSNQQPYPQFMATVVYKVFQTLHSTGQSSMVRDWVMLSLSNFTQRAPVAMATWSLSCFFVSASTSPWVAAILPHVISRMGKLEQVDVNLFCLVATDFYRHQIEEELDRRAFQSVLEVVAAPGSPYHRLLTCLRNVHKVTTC
row,SMILES,inhibition
1,CCn1cnnc1C1CCCCN1C(=O)c1cnccn1 (centres undefined),0.74% (inactive)
2,CCOc1ccc(NC(=O)N2CC(C)Oc3ccc(C)cc32)cc1 (centres undefined),1.01% (inactive)
3,CC(=O)C1=C(O)C(=O)N(c2nccs2)C1c1ccc([N+](=O)[O-])cc1 (centres undefined),10.1% (inactive)
4,COc1ccc(N2CC(C(=O)Nc3ccc(C(C)C)cc3)CC2=O)cc1 (centres undefined),0.1% (inactive)
5,N#CC1=C(N)Oc2n[nH]c(C(F)(F)F)c2C1c1cccnc1 (centres undefined),-2% (inactive)
6,O=C(NC1CCCCC1)C1CC(c2ccc(F)cc2)=NO1 (centres undefined),-5.78% (inactive)
7,Cc1ccccc1-n1nc2c(c1NC(=O)C1CC1)CSC2,60% (active)
8,CN(C)c1ncccc1C(=O)Nc1ccccc1F,-5.3% (inactive)
9,NC(=O)c1ccc2[nH]c3c(c2c1)CCCC3,12.3% (inactive)
10,CCOC(=O)CC1(NC(=O)N2CCn3cccc3C2Cc2ccccc2)CCCCC1 (centres undefined),46.3% (inactive)
11,Cc1nc(N)sc1-c1csc(Nc2ccc(O)cc2)n1,41.5% (inactive)
12,COc1ccccc1OCCCCOc1ccccc1OC,-8.5% (inactive)
13,O=C(NCc1cccc(F)c1)c1cc2n(n1)CCCN(Cc1ccc(Cl)cc1)C2=O,16.8% (inactive)
14,COc1ccc(C(=O)Nc2ccc(-n3nncc3-c3ccccc3)cc2)cc1,18% (inactive)
15,COc1cc(CN2CCN(Cc3cc(OC)c(OC)c(OC)c3)CC2)cc(OC)c1,-4.6% (inactive)
16,O=C(NCCN1CCOCC1)C1CC(=O)N(CCc2c[nH]c3ccc(F)cc23)C1 (centres undefined),-6.88% (inactive)
17,COc1ccc(NCc2ccc(OC)c(C)c2)cc1,52% (active)
18,COc1ccccc1CC(=O)N1CCc2c(nc3cc(-c4ccccc4Cl)[nH]n3c2=O)C1,53% (active)
19,CC1CCCN(c2ccc(-c3noc(CN(C)C4CCCCC4)n3)cn2)C1 (centres undefined),10% (inactive)
20,CCS(=O)(=O)NCC1CCC(C(=O)Nc2ccccc2C)CC1 (centres undefined),-10.6% (inactive)
21,CCC(=O)NCc1csc(C2CCN(C(=O)c3cccs3)CC2)n1,5.45% (inactive)
22,CC1(C)CC(=O)C2=C(C1)c1c(ccc3ncccc13)NC2c1ccc([N+](=O)[O-])cc1 (centres undefined),54% (active)
23,CN1CCC(CCNC(=O)c2ccc3[nH]c4c(c3c2)CN(C(=O)C2CCC2)CC4)CC1,4.82% (inactive)
24,O=c1[nH]c(CSCCO)nc2c1C1(CCCCC1)Cc1ccccc1-2,16.8% (inactive)

row,SMILES,inhibition
1,CC(C)n1c(COc2ccccc2)nc2ccccc21,-16% (inactive)
2,N#C/C(=C\c1cn[nH]c1-c1cccs1)c1nc2ccccc2[nH]1,37% (inactive)
3,COc1cccc(CC(=O)N2CCCC2c2cccc(F)c2)c1 (centres undefined),15% (inactive)
4,CSc1cccc(NC(=O)c2ncn[nH]2)c1,0.6% (inactive)
5,Cn1cccc1CN(C(=O)Nc1ccccc1Cl)C1CC1,22% (inactive)
6,COCCCNC(=O)C1CCN(c2nnc(-c3ccccc3)o2)CC1,2.64% (inactive)
7,COc1ccccc1-c1nc(C2CCN(C(=O)c3ccc(Cl)cc3)CC2)no1,38.7% (inactive)
8,O=C(Nc1ccc(N2CCN(C3CCCC3)C2=O)nc1)c1cc(F)cc(F)c1,-7.5% (inactive)
9,O=[N+]([O-])c1ccccc1/C=C/CN1CCN(c2ccccc2)CC1,32.8% (inactive)
10,O=C(c1ccc(F)cc1)N1CCC(c2nc(-c3ccccc3)n[nH]2)CC1,12.2% (inactive)
11,CCOc1ccc(C(=O)Nc2ccccc2I)cc1[N+](=O)[O-],4.6% (inactive)
12,Cc1ccc2c(c1)-c1c(ssc1=Nc1ccc(Cl)cc1Cl)C(C)(C)N2,73.7% (active)
13,CCOc1ccc(CN2C(=O)CCC2(C)C(=O)NC2CCCC2)cc1OC (centres undefined),16% (inactive)
14,Cc1cccc(-c2nc(C3CCN(C(=O)Cc4ccccc4Br)CC3)no2)c1,-7.4% (inactive)
15,Cc1ccc(NC(=O)NCCC2CCN(S(=O)(=O)c3ccc(F)cc3)CC2)c(C)c1,42.8% (inactive)
16,Cc1ccccc1NC(NC(=O)c1cccc([N+](=O)[O-])c1)C(Cl)(Cl)Cl (centres undefined),48% (inactive)
17,N#CC1=C2C=CC(O)=CC2OC=C1N (centres undefined),55.1% (active)
18,O=C(c1cnccn1)N1CCCC2(C1)Nc1ccccc1NC2=NCc1ccccc1 (centres undefined),25.6% (inactive)
19,COc1ccc(OC)c(CN2CCc3nc(N4CCOCC4)ncc3C2)c1,13.8% (inactive)
20,CC(=O)N1CCc2[nH]c3ccc(C(=O)NCCc4ccccn4)cc3c2C1,58.7% (active)
21,COc1cccc(CCC(=O)N2CCCN(c3ncccc3-c3nc(C4CC4)no3)CC2)c1,-31.2% (inactive)
22,CCOc1cccc(CN2CCc3nc(Nc4ccc(OC)cc4)ncc3C2)c1,-0.89% (inactive)
23,CCOCCCNC(=O)C1CCCN(c2nccc(C)n2)C1 (centres undefined),-8.18% (inactive)
24,COCCN=C1Nc2ccccc2NC12CCCN(C(=O)Cc1cccs1)C2 (centres undefined),63% (active)

row,SMILES,inhibition
1,O=C(c1cccnc1)N1CCCC1c1nc(-c2cccc(C(F)(F)F)c2)no1 (centres undefined),27.6% (inactive)
2,CCOc1cccc2cc(C(=O)Nc3nnc(-c4csc(C)n4)o3)oc12,54.6% (active)
3,COc1ccc(C(=O)N2CCCCC2CCN2CCCC2)cn1 (centres undefined),6.78% (inactive)
4,CC1CCCC(C)N1C(=O)c1cccc2c1-c1ccccc1C2=O (centres undefined),-6% (inactive) and 2.5% (inactive)
5,COc1nccnc1N1CCC(N(C)C(=O)c2ccoc2)C1 (centres undefined),1.67% (inactive)
6,Cc1ccc2c(c1)OCC(=O)N2Cc1nc(-c2ccc(C)c(C)c2)no1,-15.9% (inactive)
7,Cc1ccc2nc(C(=O)NCc3cc(F)ccc3F)cn2c1,-9% (inactive)
8,COc1cc(OC)c(OC)cc1CN1CCN(Cc2ccc3c(c2)OCO3)CC1,2.4% (inactive)
9,COCCN=C1Nc2ccccc2NC12CCCN(C(=O)c1cccc(Cl)c1)C2 (centres undefined),65.7% (active)
10,CCOC(=O)C1CCN(C(=O)C2CCc3sc(C(=O)N4CCCCC4)cc3C2)CC1 (centres undefined),4.24% (inactive)
11,CCNc1cc(N2CCCC(CCC(=O)N3CCN(c4ccccn4)CC3)C2)ncn1 (centres undefined),1.12% (inactive)
12,O=C1c2ccccc2C(=O)c2c1ccc(Cl)c2NC(=O)C(F)(F)F,18% (inactive)
13,CCOc1ccc2c(=O)c(Oc3ccccc3)coc2c1,-2.3% (inactive)
14,CCOc1cc(/C=C2\NC(=O)NC2=O)cc(Cl)c1OC(C)C,14% (inactive)
15,Cc1cc2c(N3CCC(C(=O)Nc4cccc(C(F)(F)F)c4)CC3)nccc2s1,80.9% (active)
16,CCc1cc(C(=O)Nc2ccccc2)no1,-4.5% (inactive)
17,CSc1cccc(NC(=O)NCCNc2cc(-n3ccnc3C)nc(C)n2)c1,99.9% (active)
18,CCN(CC)C(=O)CSc1nnc(NC(C)=O)s1,-5.1% (inactive)
19,O=C(Nc1ccccc1)N1CCN(Cc2ccccc2)CC1,-7.6% (inactive)
20,O=C(Nc1ccc(F)cc1F)N1CCc2nc[nH]c2C1,-5.8% (inactive)
21,CCOCCCNC(=O)N1CCc2cn(C)c3cccc(c23)C1,4.99% (inactive)
22,CC(C)NC(=O)N1CCCC(c2cccc(C(=O)N3CCN(c4ccccc4)CC3)c2)C1 (centres undefined),51.8% (active)
23,O=C(NCc1ccco1)Nc1c[nH]c2ccccc12,3% (inactive)
24,Cc1ccsc1C1N(c2ccc(Cl)c(Cl)c2)C(=O)C2CCCN21 (centres undefined),96.1% (active)

row,SMILES,inhibition
1,CCOc1ccccc1C(=O)Nc1c2c(nn1-c1cccc(Cl)c1)CSC2,0% (inactive)
2,COc1ccc(C2=NC3(CCCCC3)N(CC(=O)Nc3ccc4c(c3)OCO4)C2=O)cc1,3.31% (inactive)
3,c1ccc(-c2n[nH]c(C3CCCN(Cc4ccccn4)C3)n2)cc1 (centres undefined),100% (active)
4,CC(C)n1c(C2CCN(C(=O)C3(c4ccccc4)CC3)C2)nc2ccncc21 (centres undefined),1.58% (inactive)
5,Cc1ccc(C2NC(=O)c3c(sc4c3CCCC4)N2)c(O)c1 (centres undefined),78% (active)
6,Brc1ccc(CNC23CN4CN(CN(C4)C2)C3)cc1,2% (inactive)
7,COc1ccc(C)cc1NC(=O)N1CCc2c(c(COCc3ccccc3F)nn2C)C1,33.8% (inactive)
8,COc1ccc(N2CCN(CC(O)COC34CC5CC(CC(C5)C3)C4)CC2)cc1 (centres undefined),27.7% (inactive)
9,CCC(=O)Nc1cccc(NC(=O)c2ccc(C(C)C)cc2)c1,0.3% (inactive)
10,COc1cc(OC)cc(C(=O)N2CCc3c(c(C(=O)NCc4cccc(C)c4)nn3C)C2)c1,40.8% (inactive)
11,COc1cc([N+](=O)[O-])ccc1N=Cc1c(C)[nH]n(-c2ccc(C)c(C)c2)c1=O,11% (inactive)
12,COc1ccc(C2=NN3C(C2)c2cc(OC)ccc2OC3(C)C)cc1 (centres undefined),64% (active)
13,Fc1cnc(N2CCOCC2)nc1NCc1ccccc1,0.7% (inactive)
14,O=C(Cc1csc(NC(=O)c2ncccn2)n1)Nc1cccc2nsnc12,99.8% (active)
15,CCCn1ncc(N2CCC(C(=O)NCCCN3CCOCC3)CC2)cc1=O,-2.54% (inactive)
16,CCc1ccc(NC(=O)CN2C(=O)C(c3ccccc3)=NC23CCCCC3)cc1,-7.57% (inactive)
17,Cc1cccc(NC(=O)c2cc3c(CO)cnc(C)c3oc2=Nc2ccc(Cl)cc2)c1,-1% (inactive)
18,COCCc1noc(COC2CCCN(C(=O)c3ccccn3)C2)n1 (centres undefined),-8.61% (inactive)
19,COc1cccc(C(=O)Nc2c3c(nn2-c2ccc(Cl)cc2)CSC3)c1,41% (inactive)
20,O=C(O)c1ccc(Nc2nc(-c3cccs3)cs2)cc1,46.2% (inactive)
21,COc1ccc(-c2nc(COc3cc(C)ccc3F)no2)cc1,-32.4% (inactive)
22,CCNc1cc(N2CCC(CCC(=O)NCC(C)C)CC2)ncn1,0.14% (inactive)
